# Bioassay records as filed in PubChem BioAssay.
# Mcl1-Noxa inh – Mcl-1/Noxa binding inhibitors, primary screen, biochemical, TR-FRET, 1536-well. Induced myeloid leukemia cell differentiation protein Mcl-1 (Homo sapiens), Q07820. AID 1022, 2008. 220,000 compounds, 1.5% hits. inhibition, % at 21.7 µM. TR-FRET Mcl-1/Noxa peptide binding, 2 h;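 active means compounds that cut the protein-peptide binding signal by more than 50% relative to plate controls in a single-dose test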;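 further: His-tagged Mcl-1 with rhodamine Noxa BH3 peptide and terbium anti-His antibody; 0% = Mcl-1 plus Noxa peptide wells and 100% = peptide-only wells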
# eIF4E-4G inh – eIF4E–eIF4G protein interaction inhibitors, primary screen, biochemical, uHTS, TR-FRET, eIF4GI fragment; 220,000 compounds, 0.37% hits; TR-FRET eIF4E-eIF4GI(517-606) binding, 2 h; inhibition, % at 21.7 µM; AID 782, 2007;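 further: 0% = full FRET control wells and 100% = background wells lacking eIF4GI fragment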
# p47phox inh – p47phox/p22phox peptide binding inhibitors, primary screen, biochemical, uHTS, NADPH oxidase regulatory subunit. inhibition, % at 24.7 µM. fluorescence polarization, 2 h. 220,000 compounds, 0.53% hits;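 further: 0% = p47phox with labelled peptide and 100% = labelled peptide alone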
# Target sequence (P14598 whole entry, looked up): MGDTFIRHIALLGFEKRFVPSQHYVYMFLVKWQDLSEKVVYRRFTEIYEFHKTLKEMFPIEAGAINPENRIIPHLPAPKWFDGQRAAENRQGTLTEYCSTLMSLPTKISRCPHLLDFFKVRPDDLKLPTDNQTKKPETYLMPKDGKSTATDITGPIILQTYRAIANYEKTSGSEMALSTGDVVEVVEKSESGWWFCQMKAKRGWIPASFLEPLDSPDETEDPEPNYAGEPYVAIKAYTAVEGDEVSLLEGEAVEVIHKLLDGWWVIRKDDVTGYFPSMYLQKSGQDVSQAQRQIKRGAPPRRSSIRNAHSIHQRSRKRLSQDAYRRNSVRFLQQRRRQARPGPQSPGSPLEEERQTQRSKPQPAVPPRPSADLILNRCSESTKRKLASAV
# 14-3-3 Bad inh – inhibitors of 14-3-3 zeta/Bad binding, primary screen, biochemical, TR-FRET, bovine 14-3-3 zeta; 14-3-3 protein zeta/delta (Bos taurus), P63103; TR-FRET 14-3-3zeta/Dy647-pBad peptide displacement, 1 h; inhibition, % at 21.7 µM; 220,000 compounds, 0.71% hits;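 active means inhibition above about 70%, limit read from the data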;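 further: 0% = full 14-3-3 plus peptide FRET controls and 100% = background without 14-3-3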
# Target sequence (P63103 whole entry, looked up): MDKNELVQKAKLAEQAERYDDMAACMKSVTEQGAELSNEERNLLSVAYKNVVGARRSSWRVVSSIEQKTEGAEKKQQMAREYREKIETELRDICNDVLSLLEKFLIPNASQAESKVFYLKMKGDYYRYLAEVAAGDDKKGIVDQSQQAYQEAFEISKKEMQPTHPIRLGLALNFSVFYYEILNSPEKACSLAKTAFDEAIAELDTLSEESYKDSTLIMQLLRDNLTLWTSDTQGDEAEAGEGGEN
# Mcl1 Bid PPI – Mcl-1/Bid binding inhibitors, primary screen, biochemical, TR-FRET, 1536-well; 220,000 compounds, 0.97% hits; Induced myeloid leukemia cell differentiation protein Mcl-1 (Homo sapiens), Q07820; AID 1021, 2008; TR-FRET Mcl-1/Bid-Dy647 peptide binding; inhibition, % at 21.7 µM;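 active means compounds that cut the binding signal by more than half at the single screening dose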;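 further: His-tagged Mcl-1 with europium anti-His antibody binding Bid BH3 peptide; 0% = Mcl-1 plus peptide wells and 100% = peptide-only wells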
# Mcl-1 Bim block – inhibitors of Bim peptide binding to Mcl-1, primary screen, biochemical, bead-based flow cytometry, multiplex; Induced myeloid leukemia cell differentiation protein Mcl-1 (Homo sapiens), Q07820; Bim peptide-Mcl-1 binding; inhibition, % at 10 µM; 190,000 compounds, 0.1% hits; AID 1009, 2008; in the data active means inhibition above about 40%;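 further: 0% = no compound tracer wells and 100% = peptide blocker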
# * = called active by the depositor; . = no result shown; [ ] = dose if it differs, or a comment. A selection: hits, their analogues and other compounds. The true share with any hit is near 3.3%.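 How the source made its calls, unless noted: active means inhibition above about 30% (limit read from the data); inactive means the rest.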
SMILES,Mcl1-Noxa inh,eIF4E-4G inh,p47phox inh,14-3-3 Bad inh,Mcl1 Bid PPI,Mcl-1 Bim block
O=C1CSC(=Nc2ccc(Cl)cc2)N1Cc1cccnc1,1.8,6.5,-14.7,-4.0,0.8,.
COc1cccc(N=c2oc3ccc(OC)cc3cc2-c2nc3ccccc3[nH]2)c1,-250.1,-11.7,26.3,78.6*[fluorescence artefact?],-182.3,0.0
COc1ccc(C(=O)N2CC3(C)CC2CC(C)(C)C3)cc1 (centres undefined),5.0,-4.8,56.2*,8.6,-1.7,-3.0
COc1ccc(Br)cc1CNC(=O)Nc1cccs1,0.7,-5.3,97.6*,-1.6,-21.2,4.0
Cc1cccc(OCCNC(=O)c2cccc(Oc3ccc(C(F)(F)F)cc3[N+](=O)[O-])c2)c1,11.5,5.2,-1.0,-9.2,8.1,-2.0
C/C(=N\O)c1cc(Cl)ccc1O,5.4,91.6*,-5.1,-9.0,-10.8,.
O=C(CN1CCCCC1)Nc1ccc(N2CCCCCC2)cc1,66.6*,16.0,1.9,42.8,27.5,0.0
CCCc1nc(SCC(=O)c2ccc(F)cc2)c2ccccc2n1,18.1,-3.9,-8.5,-13.2,-24.8,0.0
Cc1[nH]n(C(N)=S)c(=O)c1N=Nc1ccc(S(=O)(=O)N2CCCCCC2)cc1,-26.5,4.4,-23.5,-20.9,-258.1,51.0*
CCCc1cc(=O)oc2c(C)c(OCC(=O)c3ccc(N4CCCC4)cc3)ccc12,32.2,29.1,34.1*,67.2,48.7,-21.0
CN(C)/C=N/C(=S)Nc1ccc(Cl)cc1,7.5,-0.8,-13.4,4.0,-48.4,0.0
COC(=O)Cc1ccc(NC(=S)N2CCN(c3cc(Cl)ccc3C)CC2)cc1,6.4,-1.5,3.5,-12.7,-40.5,1.0
O=[N+]([O-])c1cc(Br)c(OCc2nnc(-c3ccccc3)o2)c(Br)c1,-9.5,-3.7,-10.1,-6.8,-17.0,-2.0
CCOc1ccc(CCNc2nc3ccccc3n3cnnc23)cc1OCC,2.6,-0.8,-5.5,0.0,-3.8,.
Cc1cc(C)c(S(=O)(=O)NCC2CCC(C(=O)NCCCN3CCOCC3)CC2)c(C)c1 (centres undefined),21.3,7.0,39.5*,-7.8,15.9,-3.0
c1coc(Cn2nnnc2CN2CCN(C3CCCC3)CC2)c1,32.3,15.4,-3.6,79.1*,19.1,-3.0
CCOc1ccccc1Nc1ccnc2cc(Cl)ccc12,-0.6,-3.8,-10.1,-2.3,-33.7,-3.0
CCn1nc(C)c(NC(=O)Nc2cccc(Cl)c2Cl)c1C,14.6,-3.1,-1.5,-0.7,-20.9,-3.0
CCCc1cnc(N2CCN(C(=O)c3c(-c4ccccc4)noc3C)CC2)nc1,-2.6,2.2,-17.2,-6.7,-1.2,.
Cc1cc(CNC(=O)c2ccc3c(c2)OCO3)c2ccccc2n1,13.8,0.1,-5.6,-1.3,-30.9,4.0
CCn1c(-c2cc(-c3cc(C)ccc3C)nc3ccccc23)n[nH]c1=S,44.1,3.4,-97.8,12.0,42.6,-2.0
O=C(N/N=C/c1cccc([N+](=O)[O-])c1)c1cc2c(ccc3ccccc32)o1,30.6,-47.4,-4.9,68.7,81.8*,0.0
COc1cc(C(=O)OCC(=O)NCc2ccco2)cc(OC)c1OC,13.5,-8.9,-3.8,-9.5,-15.0,-3.0
CC(=O)Nc1ccc(S(=O)(=O)NC2(C(F)(F)F)C(=O)Nc3c2c(=O)[nH]c(=O)n3C)cc1 (centres undefined),-34.4,0.9,-6.8,30.4,-76.8,-2.0
CN(C)S(=O)(=O)c1cccc(N=C2NN=C(c3ccccc3)CS2)c1,33.9,-4.6,-16.1,4.0,-36.4,-2.0
SMILES,Mcl1-Noxa inh,eIF4E-4G inh,p47phox inh,14-3-3 Bad inh,Mcl1 Bid PPI,Mcl-1 Bim block
Cn1c(NNC(=O)C2CCCCC2)cc(=O)n(C)c1=O,3.3,-0.3,-0.5,-8.5,-55.2,-6.0
Cc1ccccc1NC(=O)C(C)c1cccc(C(=O)c2ccccc2)c1 (centres undefined),4.6,-1.5,-11.1,6.6,-33.2,-3.0
O=C(O)C1=C[C@H](c2ccc(Br)cc2)C[C@H](OCc2ccc(CO)cc2)O1,-16.2,1.2,.,-6.2,2.0,-2.0
O=C(/C(=N/N=C/c1ccc(O)c(O)c1O)c1ccccc1)c1ccccc1,51.8*,8.7,-39.7,-5.6,-19.0,-1.0
COCCN(C(=S)Nc1c(C)cccc1C)C(C)c1ccco1 (centres undefined),4.9,-8.1,-15.8,-1.8,-124.5,.
Cc1ccc(C(=O)Nc2cccc([N+](=O)[O-])c2)cc1S(=O)(=O)Nc1ccc(C(=O)O)cc1,17.8,-2.6,60.1*,-11.8,5.6,0.0
Cc1cc(N=Cc2c(O)ccc3cc(Br)ccc23)no1,83.9*,2.2,2.0,1.9,-23.2,1.0
CC1(OC(=O)c2ccc(Cl)nc2)C(=O)C=C2C=C3CCCN3C=C2C1=O (centres undefined),58.7*,9.3,22.4,3.6,-105.7,.
Cc1[nH]c2ccccc2c1C(c1ccncc1)N1CCC(C)CC1 (centres undefined),0.2,-1.5,-2.9,-8.6,-11.8,-2.0
COc1cc(OC)c(OC)cc1CN1CCc2ccccc2C1,8.0,-0.3,-1.1,22.7,55.1*,6.0
Cc1ccc(N2C(=O)c3cccc4c(N)ccc(c34)C2=O)c2cccnc12,-16.1,1.8,-180.4,2.8,-59.2,.
Cc1ccc(/C=N/n2c(-c3cccnc3)n[nH]c2=S)s1,51.0*,-1.3,2.9,-7.2,-47.2,0.0
Cc1cc(=O)oc2cc(OCC(=O)N3CCOCC3)ccc12,63.5*,-0.5,5.5,12.6,12.8,-11.0
Cc1cc(Cl)ccc1OCCCC(N)=O,70.7*,-1.5,-9.9,2.6,-10.1,-2.0
CSc1nc2c(c(=O)[nH]1)CCCC2,-19.4,2.4,-4.7,7.1,-8.8,-1.0
Cc1cc(/C=N/n2c(COc3ccccc3)nc3ccccc3c2=O)c(O)c([N+](=O)[O-])c1,99.7*,11.1,-1.2,48.6,-16.9,0.0
Cc1ccc(N2CCN(C(=O)c3ccccc3Br)CC2)c(C)c1,-9.9,-3.4,-3.1,-6.0,-29.1,0.0
Cc1cc(Oc2ccc(=O)n(C)n2)nc(=S)[nH]1,1.1,-2.9,-9.1,-8.4,-43.7,2.0
